Results reported in PubChem BioAssay AID1903 (Southern Research Specialized Biocontainment Screening …, 2009).
The campaign covered roughly 310,000 compounds. About 1,200 (0.39%) were called active. How the calls were made is not given here. Only a sample is shown. Results with a measured potency or affinity are listed apart.

Target: Large T antigen (Simian virus 40) (UniProt P03070)
Assay: SV40 large T antigen inhibitors, biochemical (AID 1903)
Conditions: SV40 large T antigen ATPase/helicase inhibition assay; at 20 µM; hits give high values

Chain of Large T antigen (Simian virus 40) (P03070 whole entry, looked up): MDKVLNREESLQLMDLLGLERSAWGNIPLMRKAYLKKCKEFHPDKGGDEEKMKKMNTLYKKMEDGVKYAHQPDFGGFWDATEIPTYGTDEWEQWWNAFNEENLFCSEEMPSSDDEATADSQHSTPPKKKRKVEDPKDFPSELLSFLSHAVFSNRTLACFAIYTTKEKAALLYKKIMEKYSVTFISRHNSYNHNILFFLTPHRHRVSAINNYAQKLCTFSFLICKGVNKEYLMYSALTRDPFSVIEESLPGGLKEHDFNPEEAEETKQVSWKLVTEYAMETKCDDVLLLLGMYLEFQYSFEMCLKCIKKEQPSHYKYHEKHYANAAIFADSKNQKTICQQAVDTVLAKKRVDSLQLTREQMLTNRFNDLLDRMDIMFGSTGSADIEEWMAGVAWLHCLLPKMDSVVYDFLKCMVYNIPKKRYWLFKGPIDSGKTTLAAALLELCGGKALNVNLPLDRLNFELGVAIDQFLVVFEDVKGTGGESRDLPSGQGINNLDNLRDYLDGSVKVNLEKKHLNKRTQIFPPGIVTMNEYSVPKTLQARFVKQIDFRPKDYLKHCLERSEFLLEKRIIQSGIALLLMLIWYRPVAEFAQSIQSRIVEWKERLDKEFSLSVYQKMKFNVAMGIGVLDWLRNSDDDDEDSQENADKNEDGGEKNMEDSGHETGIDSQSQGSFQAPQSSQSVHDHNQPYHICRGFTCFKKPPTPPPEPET

inhibition, inactive:
CCn1cc(S(=O)(=O)CC(=O)Nc2cc(C)ccc2C)c2ccccc21 3.58%, CC(=O)c1ccc(OCCCC(=O)NC2CCC(C)CC2)cc1 (centres undefined) 23.9%, Cc1cccc(-c2noc(CN(C)C(=O)COc3ccccc3)n2)c1 13.7%, Cc1nn(-c2ccccc2)c(C)c1C(=O)Nc1ccc(N2CCOCC2)cc1 26.7%, Cc1nn(-c2ccccc2)c(Cl)c1C(=O)Nc1ccc(N2CCOCC2)cc1 9.69%, C/C(CC(=O)Nc1ccc(N(C)C)cc1)=N\NC(=O)c1ccc([N+](=O)[O-])cc1 22.9%, C/C(CC(=O)Nc1ccc2c(c1)OCCO2)=N\NC(=O)c1ccc([N+](=O)[O-])cc1Cl 3.29%, C/C(CC(=O)Nc1ccc(N(C)C)cc1)=N\NC(=O)c1ccc(Cl)cc1 21.9%, C/C(CC(=O)NCc1ccco1)=N\NC(=O)c1ccc(Cl)cc1Cl 5.88%, Cc1nnsc1C(=O)N1CCCC(N2CCN(c3cccc(C(F)(F)F)c3)CC2)C1 (centres undefined) 12.9%, COCC(=O)Nc1ccc2c(c1)OCC(=O)N2Cc1ccccc1F 20.2%, CC(=O)N1CCN(CC(=O)O)CC1 5.47%, Cn1c(N)c(C(=O)Nc2ccccc2)c(=O)[nH]c1=O 5.18%, CCCNC(=O)Cn1sc2nc(C)cc(C)c2c1=O 8.82%, Cc1ccc(NC(=O)Cn2sc3nc(C)cc(C)c3c2=O)c(Cl)c1 5.12%, O=C(CCNC(=O)Cn1ccc2ccccc2c1=O)NCCCN1CCN(c2ccccc2F)CC1 -2.74%, Cc1c(Cl)cccc1NC(=O)Cn1cc(C(F)(F)F)cc(Cl)c1=O 6.09%, Cn1c2ccccc2c2cnn(CC(=O)NCCCN3CCN(c4ccccc4F)CC3)c(=O)c21 9.9%, COc1ccc(OC)c(CCNC(=O)Cn2nc(C)c3c(C)n(-c4ccccc4)nc3c2=O)c1 2.47%, O=C(c1cc([N+](=O)[O-])ccc1Cl)N1c2ccccc2Sc2ccccc21 3.02%, Cc1cc(C)cc(OCc2nnc(SCC(=O)NC3CC3)n2C)c1 -1.01%, CCOC(=O)N1CCC(N2C(=O)c3ccc(C(=O)NCCOC)cc3C2=O)CC1 5.99%, COc1cccc(NC(=O)Nc2cc(C)ccc2OC)c1 2.17%, CCCc1cc(=O)oc2cc(C)cc(OCC(=O)NCC(O)c3ccccc3)c12 (centres undefined) 12.5%, Cc1ccc(N2CC(=O)N(NC(=O)Nc3ccc(Cl)c(Cl)c3)CC2=O)cc1 13.8%, O=C(CCC(=O)N1CCN(Cc2ccccc2)CC1)Nc1nnc(C2CCCCC2)s1 13.1%, CSCCC(NC(N)=O)C(=O)Nc1cccc(S(=O)(=O)N2CCOCC2)c1 (centres undefined) 2.59%, O=C(CCCOc1ccc(Br)cc1)NNC(=O)c1ccncc1 26.4%, CCc1ccc(NC(=O)c2cc(-c3ccco3)on2)cc1 6.38%, O=C(CSc1cn(Cc2ccccc2)c2ccccc12)NCc1ccc(F)cc1 6.13%, C=CCn1c(SCC(=O)N2CCOCC2)nc2scc(-c3ccco3)c2c1=O 22.1%, C=CCn1c(SCC(=O)NCCCC)nc2scc(-c3ccco3)c2c1=O 32.9%, C=CCn1c(=S)[nH]c2scc(-c3ccc(C)o3)c2c1=O 7.5%, C=CCn1c(=S)[nH]c2scc(-c3cccs3)c2c1=O 9.96%, COc1cc(/C=C/[N+](=O)[O-])ccc1OC(=O)/C=C/c1ccc(F)cc1 17.2%, CC(C)CCN(CCC(C)C)CC(O)Cn1c2ccccc2c(=O)c2ccccc21 (centres undefined) 8.16%, CC(=O)c1cccc(NC(=S)NC(=O)c2ccccc2C)c1 -10%, CC(=O)OCCCCCCCCCCC[N+]1(C)CCCCC1 27.6%, COC(=O)CCCCCCCCCC[N+]1(C)CCCCC1 -2.24%, COc1cc([N+](=O)[O-])ccc1NC(=O)Nc1cnccn1 13.4%, Cc1[nH]n(-c2ccccc2)c(=O)c1C=Nc1ccc2[nH]c(=O)[nH]c2c1 19.5%, CCc1ccc(S(=O)(=O)NCC(O)COc2ccc(OC)cc2)cc1 (centres undefined) 1.57%, Nc1ccc(CCS(N)(=O)=O)cc1 2.24%, O=C(Oc1coc(CSc2ncccn2)cc1=O)c1ccccc1[N+](=O)[O-] 18.4%, Cc1ccc2c3c(c(SCC(=O)Nc4nccs4)nc2c1)CCCC3 -1.03%, Cn1c(-c2ccccc2[N+](=O)[O-])[n+](C)c2ccccc21 11.2%, Cc1cc(/C=C2\C(=N)N3N=C(CC(=O)N4CCOCC4)SC3=NC2=O)c(C)n1-c1ccccc1 11.9%, CCOC(=O)C1CC2CC(C1)CN(C(=O)C1CCCCC1)C2 (centres undefined) 1.74%, C/C(=N\Nc1ccc([N+](=O)[O-])cc1)c1ccc(O)cc1 23.8%, O=[N+]([O-])c1ccccc1N=Nc1ccc(O)cc1 16.2%, [O-]/C(=C(\C(=S)NCc1ccco1)[n+]1ccccc1)c1ccccc1Br 20.6%, CS(=O)(=O)c1ccc(Cl)c(NC(=O)CCNC(=O)c2ccco2)c1 1.63%, CC(C)c1nnc(NC(=O)CCC(=O)N2CCC(Cc3ccccc3)CC2)s1 16.2%, CC(C)CN1C(=O)c2ccc(C(=O)Nc3ccccn3)cc2C1=O 3.11%, C=CCN1CC(c2nc3ccccc3n2CCOc2ccccc2)CC1=O (centres undefined) -0.56%, CN(C)/N=C/c1ccc(N2CCOCC2)cc1 16.2%, CN(CC(=O)Nc1ccc(N2CCOCC2)cc1)CC(=O)Nc1ccc(N2CCOCC2)cc1 21.6%, CN(C)C(CNc1ccc(S(C)(=O)=O)cc1[N+](=O)[O-])Cc1ccccc1 (centres undefined) -5.33%, CCOC(=O)/C(C#N)=C/Nc1ccccc1NS(=O)(=O)c1ccc(C)c(C)c1 9.42%
